Source: PubChem BioAssay (Tox21)
Inconclusive results are not listed. Activity calls are given as the source filed them. Unless noted, the call rests on the fitted dose curve; in most records, active means well fitted curve in the direction sought with a large enough effect in the repeat runs; inconclusive means weak or mixed curves; inactive means no such curve, though single readings can be large; an effect the other way counts as inactive or inconclusive.

How the values were obtained:
[1] = qHTS assay to identify small molecule antagonists of the thyroid receptor (TR) signaling pathway - cell viability counter screen (AID 743064); further: nearly all actives have a fitted effect of over 50% in size
How it was run: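 CellTiter-Fluor readout, 30 min at 37 °C/5% CO2, following 23.5 h incubation of GH3.TRE-Luc cells with test compound and 1 nM T3 (final).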

[2] = qHTS assay to identify small molecule antagonists of the thyroid receptor (TR) signaling pathway (AID 743065); further: series mostly up to about 70 µM; nearly all actives have a fitted effect of over 55% in size
How it was run: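 GH3.TRE-Luc rat pituitary cells carrying two TR response elements driving luciferase were plated for 4 h, given compound plus 1 nM T3 (final), and incubated 23.5 h at 37 C. ONE-Glo luminescence measured reporter inhibition; CellTiter-Fluor fluorescence tracked cytotoxicity.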

[3] = tested on: thyroid hormone receptor (rat, GH3 cells); test: qHTS assay to identify small molecule agonists of the thyroid receptor (TR) signaling pathway (AID 743066; calls by dose curve)
[4] = biological target: Estrogen receptor (Homo sapiens) (UniProt P03372); test: qHTS assay to identify small molecule antagonists of the estrogen receptor alpha (ER-alpha) signaling pathway (AID 743069; active means well fitted curve in the direction sought with a large enough effect in the signal ratio in the repeat runs, not every such curve was filed as active; the % refers to the signal ratio)
Sequence of Estrogen receptor (Homo sapiens) (P03372 whole entry, looked up): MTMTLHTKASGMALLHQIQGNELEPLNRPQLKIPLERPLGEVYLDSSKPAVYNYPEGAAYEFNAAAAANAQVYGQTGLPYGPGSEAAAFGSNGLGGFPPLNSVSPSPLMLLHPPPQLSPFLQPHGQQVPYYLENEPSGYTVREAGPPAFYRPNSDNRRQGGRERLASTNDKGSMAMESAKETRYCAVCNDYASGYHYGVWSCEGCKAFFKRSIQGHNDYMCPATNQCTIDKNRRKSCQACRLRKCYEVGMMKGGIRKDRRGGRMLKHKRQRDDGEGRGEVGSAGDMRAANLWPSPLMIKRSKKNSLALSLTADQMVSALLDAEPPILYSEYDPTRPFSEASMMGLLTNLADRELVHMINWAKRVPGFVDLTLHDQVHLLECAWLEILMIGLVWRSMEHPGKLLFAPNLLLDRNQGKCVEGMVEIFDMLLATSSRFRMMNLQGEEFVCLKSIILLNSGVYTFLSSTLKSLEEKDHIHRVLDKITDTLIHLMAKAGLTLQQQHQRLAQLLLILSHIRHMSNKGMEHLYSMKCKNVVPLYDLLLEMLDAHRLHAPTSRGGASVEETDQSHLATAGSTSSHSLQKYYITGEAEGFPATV
How it was run: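 Estradiol-stimulated ER-alpha-UAS-bla HEK293 cells, 18 hr compound exposure at 37C. LiveBLAzer B/G substrate, 2 hr RT, fluorescence read.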

[5] = qHTS assay to identify small molecule antagonists of the estrogen receptor alpha (ER-alpha) signaling pathway - cell viability counter screen (AID 743074; calls by dose curve;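 further: HEK293 cells carrying ER-alpha-UAS-bla reporter stimulated with 17beta-estradiol; nearly all actives have a fitted effect of over 45% in size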)
[6] = biological target: Estrogen receptor (Homo sapiens) (UniProt P03372); test: qHTS assay to identify small molecule agonists of the estrogen receptor alpha (ER-alpha) signaling pathway (AID 743075; calls by dose curve;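 further: HEK293 GripTite cells with ER-alpha and UAS-driven beta-lactamase reporter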)
[7] = biological target: Estrogen receptor (Homo sapiens) (UniProt P03372); test: qHTS assay to identify small molecule agonists of the estrogen receptor alpha (ER-alpha) signaling pathway using the BG1 cell line (AID 743079); further: nearly all actives have a fitted effect of over 20% in size
[8] = qHTS assay to identify small molecule antagonists of the estrogen receptor alpha (ER-alpha) signaling pathway using the BG1 cell line (AID 743080; calls by dose curve;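 further: BG1 cells stimulated with 17beta-estradiol alongside compound; series mostly up to about 70 µM; nearly all actives have a fitted effect of over 25% in size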)
How it was run: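 Seeding, 24 h rest, compound transfer from DMSO, 17beta-estradiol addition, 21.5 h incubation, CellTiter-Fluor (30 min, 37 C), then ONE-Glo (30 min, room temperature): this sequence was run on BG1-Luc-4E2 reporter cells.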

[9] = qHTS assay to identify small molecule antagonists of the estrogen receptor alpha (ER-alpha) signaling pathway using the BG1 cell line - cell viability counter screen (AID 743081);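 further: compound given together with 17beta-estradiol as the ER stimulus; series mostly up to about 70 µM; nearly all actives have a fitted effect of over 45% in size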
[10] = biological target: Aromatase (Homo sapiens) (UniProt P11511); test: qHTS assay to identify aromatase inhibitors (AID 743083); further: series mostly up to about 70 µM; nearly all actives have a fitted effect of over 55% in size
Sequence of Aromatase (Homo sapiens) (P11511 whole entry, looked up): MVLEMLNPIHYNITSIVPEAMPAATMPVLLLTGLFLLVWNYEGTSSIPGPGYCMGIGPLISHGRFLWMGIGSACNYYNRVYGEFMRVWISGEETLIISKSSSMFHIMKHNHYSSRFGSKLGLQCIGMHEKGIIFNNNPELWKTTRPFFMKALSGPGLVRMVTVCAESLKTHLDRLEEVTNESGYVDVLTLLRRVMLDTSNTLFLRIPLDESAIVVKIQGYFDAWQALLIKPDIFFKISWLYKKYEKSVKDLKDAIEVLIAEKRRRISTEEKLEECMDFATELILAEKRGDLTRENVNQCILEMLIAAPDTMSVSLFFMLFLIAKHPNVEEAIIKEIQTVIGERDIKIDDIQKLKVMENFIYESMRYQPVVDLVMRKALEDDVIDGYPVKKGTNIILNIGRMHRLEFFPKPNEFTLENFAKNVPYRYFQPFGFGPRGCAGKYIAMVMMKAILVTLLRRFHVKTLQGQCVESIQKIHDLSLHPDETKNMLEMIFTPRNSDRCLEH

[11] = qHTS assay to identify aromatase inhibitors - cell viability counter screen (AID 743084);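 further: cells stimulated with testosterone during compound exposure; nearly all actives have a fitted effect of over 55% in size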
[12] = biological target: Aryl hydrocarbon receptor (Homo sapiens) (UniProt P35869); test: qHTS assay to identify small molecule that activate the aryl hydrocarbon receptor (AhR) signaling pathway (AID 743085);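 further: HG2L7.5c1 human HepG2 liver cells with stably integrated DRE-driven firefly reporter; series mostly up to about 70 µM; nearly all actives have a fitted effect of over 15% in size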
Sequence of Aryl hydrocarbon receptor (Homo sapiens) (P35869 whole entry, looked up): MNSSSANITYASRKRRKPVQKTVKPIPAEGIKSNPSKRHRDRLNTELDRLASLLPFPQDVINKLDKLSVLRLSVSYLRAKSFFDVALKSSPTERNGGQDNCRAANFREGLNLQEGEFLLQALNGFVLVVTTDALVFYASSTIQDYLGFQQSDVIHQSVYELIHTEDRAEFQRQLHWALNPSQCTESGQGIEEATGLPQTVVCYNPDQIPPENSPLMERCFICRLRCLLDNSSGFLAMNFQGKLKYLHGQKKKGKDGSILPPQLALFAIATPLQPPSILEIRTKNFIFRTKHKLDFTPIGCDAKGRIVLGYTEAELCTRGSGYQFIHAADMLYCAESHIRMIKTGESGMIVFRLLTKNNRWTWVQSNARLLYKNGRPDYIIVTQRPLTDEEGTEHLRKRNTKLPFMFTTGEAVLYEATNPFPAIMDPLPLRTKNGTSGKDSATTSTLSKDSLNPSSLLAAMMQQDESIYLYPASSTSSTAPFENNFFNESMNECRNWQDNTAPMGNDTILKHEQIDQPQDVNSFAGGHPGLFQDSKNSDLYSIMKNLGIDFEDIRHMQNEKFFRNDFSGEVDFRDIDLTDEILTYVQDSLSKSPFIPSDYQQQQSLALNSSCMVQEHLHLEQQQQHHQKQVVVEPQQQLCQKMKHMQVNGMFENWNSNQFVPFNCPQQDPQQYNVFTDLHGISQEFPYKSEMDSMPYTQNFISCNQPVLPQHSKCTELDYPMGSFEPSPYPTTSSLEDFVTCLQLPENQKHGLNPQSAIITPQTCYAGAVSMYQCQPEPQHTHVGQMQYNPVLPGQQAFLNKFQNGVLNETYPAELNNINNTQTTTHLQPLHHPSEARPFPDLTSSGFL
How it was run: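 Stably transfected human liver carcinoma cells (HG2L7.5c1; 20 DRE-firefly luciferase) were incubated 5 h, dosed, and kept 24 h at 37C. Agonism was scored from increased luciferase luminescence.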

[13] = qHTS assay to identify small molecule that activate the aryl hydrocarbon receptor (AhR) signaling pathway - cell viability counter screen (AID 743086);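 further: HepG2 liver cells carrying the AhR DRE luciferase reporter; series mostly up to about 70 µM; nearly all actives have a fitted effect of over 45% in size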
How it was run: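 HepG2-AhR-luc (HG2L7.5c1) cells, 4000/well, were preincubated 5 h at 37C, exposed to compound in qHTS format for 24 hr at 37C, then given CellTiter-Fluor for 30 min; viability was read as fluorescence in the reporter wells.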

[14] = biological target: Peroxisome proliferator-activated receptor gamma (Homo sapiens) (UniProt P37231); test: qHTS assay to identify small molecule agonists of the peroxisome proliferator-activated receptor gamma (PPARg) signaling pathway (AID 743094; active means well fitted activation curve with a large enough effect in the signal ratio in the repeat runs, not every such curve was filed as active; the % refers to the signal ratio)
Sequence of Peroxisome proliferator-activated receptor gamma (Homo sapiens) (P37231 whole entry, looked up): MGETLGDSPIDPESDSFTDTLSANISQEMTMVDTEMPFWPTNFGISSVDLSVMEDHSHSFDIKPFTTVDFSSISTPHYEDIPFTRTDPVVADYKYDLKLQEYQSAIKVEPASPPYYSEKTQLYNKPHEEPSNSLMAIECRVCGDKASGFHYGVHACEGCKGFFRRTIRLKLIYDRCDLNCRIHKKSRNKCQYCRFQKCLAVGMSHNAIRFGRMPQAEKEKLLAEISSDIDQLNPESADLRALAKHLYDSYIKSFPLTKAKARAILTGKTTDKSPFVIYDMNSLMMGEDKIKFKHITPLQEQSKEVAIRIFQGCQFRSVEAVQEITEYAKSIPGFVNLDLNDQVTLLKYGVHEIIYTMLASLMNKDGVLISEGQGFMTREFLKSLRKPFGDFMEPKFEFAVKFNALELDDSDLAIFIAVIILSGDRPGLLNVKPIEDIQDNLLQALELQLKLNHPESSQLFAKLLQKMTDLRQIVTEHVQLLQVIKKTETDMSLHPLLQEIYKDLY
How it was run: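 Quantitative HTS agonist mode: stable HEK293H line with UAS-beta-lactamase reporter under PPARg control, 17 h compound exposure at 37C, fluorescence after 1 h FRET substrate loading at room temperature.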

[15] = qHTS assay for small molecule agonists of the antioxidant response element (ARE) signaling pathway (AID 743202; active means well fitted activation curve with a large enough effect in the signal ratio in the repeat runs, not every such curve was filed as active; the % refers to the signal ratio)
How it was run: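 Compounds delivered in DMSO to ARE-bla HepG2 cells (2,000 cells/well, pre-incubated 5 h) and left 16 h at 37 C. LiveBLAzer B/G FRET substrate then added for 2 h at RT before fluorescence reading.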

[16] = qHTS assay for small molecule agonists of the antioxidant response element (ARE) signaling pathway - cell viability counter screen (AID 743203; calls by dose curve; further: nearly all actives have a fitted effect of over 55% in size)
How it was run: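 Seeded at 2,000 cells/well, ARE-bla HepG2 cells were incubated 5 hrs before compound addition. After 16 hrs of treatment at 37C with 5% CO2, CellTiter-Glo reagent was added and luminescence read 30 min later.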

[17] = qHTS assay for small molecule activators of the heat shock response signaling pathway - cell viability counter screen (AID 743209); further: nearly all actives have a fitted effect of over 50% in size
How it was run: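 First, HSE-bla HeLa cells were seeded at 1500 cells/well and kept overnight at 37 C. Next, compounds were pinned in and incubated 5 h. After the FRET substrate step, CellTiter-Glo was added and luminescence read 30 min later.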

[18] = qHTS assay to identify small molecule antagonists of the peroxisome proliferator-activated receptor gamma (PPARg) signaling pathway - cell viability counter screen (AID 743194); further: nearly all actives have a fitted effect of over 55% in size
How it was run: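 PPARg-UAS-bla HEK293H cells were plated, rested 5 h at 37 C, then treated with compounds plus rosiglitazone (50 nM final) for 17 h at 37 C; viability was then read by CellTiter-Glo luminescence after 30 min at room temperature.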

[19] = qHTS assay for small molecule activators of the heat shock response signaling pathway (AID 743210; active means well fitted activation curve with a large enough effect in the signal ratio in the repeat runs, with a control signal flat, not every such curve was filed as active; the % refers to the signal ratio;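 further: HeLa cells with beta-lactamase reporter driven by heat shock elements; series mostly up to about 63 µM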)
How it was run: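 Reporter gene assay: HeLa cells stably bearing an HSE-bla construct, compound treatment 5 h at 37 C, LiveBLAzer substrate 2.5 h at RT, fluorescence intensity.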

[20] = biological target: Peroxisome proliferator-activated receptor gamma (Homo sapiens) (UniProt P37231); test: qHTS assay to identify small molecule antagonists of the peroxisome proliferator-activated receptor gamma (PPARg) signaling pathway (AID 743191; calls by dose curve; further: series mostly up to about 63 µM; nearly all actives have a fitted effect of over 30% in size)
How it was run: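 GeneBLAzer PPARg UAS-bla HEK293H cells carrying a UAS-driven beta-lactamase reporter were plated at 3000 cells/well, preincubated 5 h at 37C, then given compound for 17 h at 37C; LiveBLAzer B/G FRET substrate was read after 1 h at room temperature.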

Measured: Potency

CCCCN
not listed: [18] | [19] | [20]
inactive: all other assays above

CC[C@H](C)C(=O)O[C@H]1C[C@H](O)C=C2C=C[C@H](C)[C@H](CC[C@@H](O)C[C@@H](O)CC(=O)O)[C@H]21
not listed: [15] | [20]
inactive: all other assays above

CO[C@@H]1[C@@H](OC(N)=O)[C@@H](O)[C@H](Oc2ccc3c(O)c(NC(=O)c4ccc(O)c(CC=C(C)C)c4)c(=O)oc3c2C)OC1(C)C
not listed: [14] | [16] | [20]
inactive: all other assays above

CC(=O)OC(C)OC(=O)C(C)c1ccc(-c2ccccc2)c(F)c1 (configuration not stated)
not listed: [18] | [20]
inactive: all other assays above

COc1ccc(S(=O)(=O)N2c3ccc(Cl)cc3[C@@](O)(c3ccccc3Cl)[C@H]2C(=O)N2CCC[C@@H]2C(N)=O)cc1OC
not listed: [14] | [16]
inactive: all other assays above

CCCCOCCOC(=O)COc1nc(Cl)c(Cl)cc1Cl
not listed: [15] | [20]
inactive: all other assays above

CC(C)N(c1ccccc1)C(C)C
not listed: [18]
inactive: all other assays above

CC(=O)CCCCn1c(=O)c2c(ncn2C)n(C)c1=O
inactive: all assays above

CC(C)CCCC(C)(C)O
not listed: [19]
inactive: all other assays above

O=C(OCC(COC(=O)c1cccnc1)(COC(=O)c1cccnc1)COC(=O)c1cccnc1)c1cccnc1
inactive: all assays above

C=C(C)C1CCC(C)(O)CC1 (configuration not stated)
inactive: all assays above

O=C1c2ccccc2C(=O)C1c1ccccc1
not listed: [18] | [19]
inactive: all other assays above

CCCCCCCCSCC
not listed: [15] | [18] | [19] | [20]
inactive: all other assays above

COc1cc(C(=S)N2CCOCC2)cc(OC)c1OC
inactive: all assays above

COP(=O)(OC)OC(c1ccc(Cl)cc1)P(=O)(OC)OC (configuration not stated)
not listed: [19]
inactive: all other assays above
